# Only some compounds are listed: those with a hit (about 4.1% of all), similar ones and a draw of the others.
# hgDAF-12 ag: activates the H. glycines DAF-12 receptor ligand-binding domain; HEK293 GAL4-hgDAF12 UAS-luciferase reporter, agonist luminescence; normalized to butyrate control; actives 1.8% (n = 370,000); activation, % at 6.8 µM;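 active = activation above a cutoff set at the mean of all screened compounds plus 3 SD, cut at about 10% in these data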
# hcDAF12 agonist: H. contortus DAF-12 activation, primary screen; actives 1.4% (n = 370,000); HEK293 hcDAF-12 lit1-tk-luc reporter, luminescence; 0% DMSO, 100% Δ7-dafachronic acid; AID 652067; activation, % at 6.8 µM;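 active = activation above the mean of all tested compounds plus 3 SD, cut at about 5.5% in these data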
# DAX1 inh-1: NR0B1 (DAX1) inhibition; P51843; HEK293 Gal4-DAX1 luciferase reporter, luminescence; inhibition, % at 6.75 µM; actives 0.99% (n = 340,000);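 active = inhibition above the mean over all tested compounds plus 3 SD, cut at about 4.2% in these data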;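 also: inhibition shows as a rise in luminescence from relieved DAX1 repression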
# Target sequence (P51843 207-470 limits assumed): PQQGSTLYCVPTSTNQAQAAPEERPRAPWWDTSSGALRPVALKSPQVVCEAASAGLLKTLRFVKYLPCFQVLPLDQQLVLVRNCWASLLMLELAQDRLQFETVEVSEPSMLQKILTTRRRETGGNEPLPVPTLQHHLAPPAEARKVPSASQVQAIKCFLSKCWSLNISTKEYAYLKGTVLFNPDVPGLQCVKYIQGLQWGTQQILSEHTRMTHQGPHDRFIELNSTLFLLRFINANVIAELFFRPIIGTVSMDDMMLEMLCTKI
# DAX1 inh-2: inhibitors of DAX1 repression of SF-1 activated StAR promoter; inhibition, % at 6.8 µM; actives 1.1% (n = 370,000); AID 652010; HEK293T StAR-luciferase reporter, SF-1/DAX-1 repression relief;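 active = inhibition above the mean over all tested compounds plus 3 SD, cut at about 3.6% in these data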;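 also: higher inhibition means more luminescence from relief of DAX-1 repression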
# ssDAF-12 act: activators of S. stercoralis DAF-12 nuclear receptor; HEK293 ssDAF-12/GRIP1 lit1-tk-luc reporter, luminescence; % of 3 µM dafachronic acid response; AID 652126; activation, % at 6.8 µM; actives 1% (n = 370,000);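 active = activation above the mean over all tested compounds plus 3 SD, cut at about 0.9% in these data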
# LXRb hcDAF ctr: activates human LXR-beta, counter-screen for hcDAF-12 agonists. shares compounds with hcDAF12 agonist. HEK293 Gal4-LXR tk-luc reporter, luminescence, 24 h; normalized: DMSO 0%, positive control 100%. activation, % at 6.8 µM. 3,400 tested, under 10 active;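 active = mean percent activation of the reporter above a cutoff set as the average over tested compounds plus their standard deviation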
# hcDAF12 ag: confirmation of H. contortus DAF-12 agonists; shares compounds with hcDAF12 agonist; HEK293 hcDAF-12 lit1-tk-luc reporter, luminescence; % of Δ7-dafachronic acid response; activation, % at 6.8 µM; actives 61% (n = 3,400); AID 743032;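 active = mean activation across triplicate tests above the threshold derived from the earlier primary screen, cut at about 5.5% in these data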
# Hits are given with their value; n = inactive; x = not tested or not shown.
SMILES,hgDAF-12 ag,hcDAF12 agonist,DAX1 inh-1,DAX1 inh-2,ssDAF-12 act,LXRb hcDAF ctr,hcDAF12 ag
CC(=O)Nc1cccc(N/C=C(\C=O)c2nc3ccccc3o2)c1,n,9.6,n,n,1.0,n,9.4
COCCn1c(C)cc(C2=NNC(=Nc3ccccc3F)SC2)c1C,n,n,n,n,n,x,x
CCCCNC(=O)C(=O)Nc1ccc2c(c1)N(S(=O)(=O)c1cccs1)CCC2,n,n,n,n,n,x,x
CCS(=O)(=O)N1CCN(Cc2c[nH]c3ccccc23)CC1,n,7.4,n,n,n,n,n
C=CS(=O)(=O)N(Cc1ccc(C)cc1)[C@@H](CO)C(=O)OC,n,n,x,n,n,x,x
O=C(Oc1ccccc1/C=C\C(=O)c1cc2ccccc2o1)c1cccc(F)c1,n,11,n,n,n,n,7.2
Fc1ccc(-n2nnc(-c3cnc4ccccc4c3)n2)cc1,11,9.6,n,n,n,n,n
COc1ccc(CNCC#Cc2ccccc2)cc1,n,n,x,n,n,x,x
N#CCOc1nc(N2CCCC2)nc(N2CCCC2)n1,n,n,n,n,n,x,x
Cn1nc(-c2ccc(Cl)cc2)c2cc(C(=O)NCCCN3CCCC3)sc21,n,9.5,n,n,n,n,6.5
COc1ccc(-c2cn3cc(Cl)ccc3n2)cc1OC,n,8.6,n,n,n,n,n
Cc1ccc(Nc2nc3ccccc3o2)cc1F,11.8,7.3,n,4.0,n,n,n
O=C/C(=C\Nc1ccccn1)c1nc2cc(Cl)ccc2o1,n,6.8,n,n,0.9,n,n
O=C(Nc1ccc(Br)cc1)c1cc2ccccn2n1,13,6.9,n,n,n,n,n
CCc1n[nH]c(=S)n1/N=C/c1ccc(N(C)c2ccccc2)cc1,n,n,n,n,n,x,x
Cc1ccc(-c2nc3c4ccccc4ccn3c2Cc2ccccc2)cc1,n,n,n,n,n,x,x
Cc1ccc(-c2nc3cc(C)ccc3o2)cc1,12,11,n,n,1.7,n,21
COc1ccccc1C(=O)N/C(N)=N/c1nc2ccccc2o1,n,7.0,n,n,1.1,n,8.6
CN(N=Cc1ccccc1O)c1ccc2ccccc2n1,12.2,8.6,n,n,2.4,n,12.2
COc1c(Cl)cccc1-c1cn2ccccc2n1,12.9,7.3,n,n,n,n,7.7
CCCCC(=O)Nc1cccc(-c2cn3ccccc3n2)c1,n,n,n,n,n,x,x
CCn1c(CNc2ccc(C(=O)O)cc2)nc2ccccc21,n,9.3,n,n,n,n,n
c1ccc(N=Nc2ccc3cccccc2-3)cc1,n,9.1,n,n,1.8,n,10
CC(=O)Nc1ccc(NC(=O)CSc2nc3ccccc3o2)cc1,n,n,n,n,n,x,x
Nc1c2c(nc3ccccc13)CCCC2O (stereo unspecified),n,n,n,n,n,x,x
SMILES,hgDAF-12 ag,hcDAF12 agonist,DAX1 inh-1,DAX1 inh-2,ssDAF-12 act,LXRb hcDAF ctr,hcDAF12 ag
CCOC(=O)CC[C@H]1CC[C@]2(CCCN(C3CCCCC3)C2)O1,n,n,x,n,n,x,x
c1ccc2c(c1)Nc1nccnc1S2,n,7.7,n,n,n,n,7.5
O=C(O)CCN1C(=O)/C(=C/c2cccc(OCc3ccc(F)cc3)c2)SC1=S,n,n,x,x,n,x,x
c1coc(-c2cnc3ccccc3n2)c1,n,7.8,4.4,n,n,n,5.7
COC(=O)c1ccc2nc(-c3ccc(C)cc3)c(Cc3ccsc3)n2c1,n,n,x,n,n,x,x
COc1ccc(S(=O)(=O)Nc2ccccc2Cl)cc1NC(C)=O,n,n,n,n,n,x,x
O=C(COc1ccccc1[N+](=O)[O-])OCC(=O)N1CCC(Cc2ccccc2)CC1,n,7.6,n,n,n,n,n
O=C(CSc1nnc(-c2ccncc2)n1-c1ccc(Cl)cc1)c1ccc(Cl)c(Cl)c1,n,n,x,n,n,x,x
Nn1c(SCc2ccccc2)nc2c(cnn2-c2ccccc2)c1=O,n,n,n,n,n,x,x
O=C(OCC#CCSc1nnc(-c2cccc3ccccc23)o1)c1cccc(C(F)(F)F)c1,n,n,x,x,n,x,x
COC(=O)[C@]12C[C@H](CC(=O)NCc3cccs3)C(=O)N(Cc3cccc4ccccc34)C1=C[C@H](COCc1ccccc1)O[C@@H]2C,n,n,x,n,n,x,x
CCc1noc(C)c1C(=O)Nc1nc2ccc(S(C)(=O)=O)cc2s1,n,n,n,n,n,x,x
Cc1ccccc1N(C)C(=O)C1CCCN1S(=O)(=O)c1cccc2cccnc12 (stereo unspecified),n,n,x,n,n,x,x
O=C(C(=O)N1CCN(C(=O)C2CCC2)CC1)c1cccc(C(F)(F)F)c1,n,n,x,n,n,x,x
Fc1cccc(F)c1/C=N/Nc1ccccn1,13,7.1,5.2,n,1.5,n,10
CC(=O)N(NC(=O)c1ccc(C)cc1)C1CC(=O)N(c2ccccc2Cl)C1=O (stereo unspecified),n,8.6,n,n,n,n,n
Cc1cc(O)c(C(=O)/C=C/c2ccc(C(C)C)cc2)c(=O)o1,10.8,8.6,5.7,n,1.1,n,n
COc1cccc(C(=O)O/N=C(\N)c2ccccn2)c1OC,n,6.6,n,n,n,n,6.4
O=C(NC(=S)Nc1ncc(Br)cc1Br)c1ccccc1,n,8.0,n,n,n,n,8.7
CCOc1cc(/C=C2\N=C(C)OC2=O)cc(Br)c1OCC(=O)OC,n,6.7,n,n,n,n,n
Cc1csc(=O)n1CC(=O)OCC(=O)Nc1cc(Cl)ccc1[N+](=O)[O-],n,7.3,n,n,n,n,n
O=C(N/N=C/c1cn(-c2ccccc2)nc1-c1cc2ccccc2o1)c1cccnc1,n,8.6,n,n,1.2,n,11
CCOC(=O)N1CCC(NC(=O)c2cc3c(-c4ccc(Cl)cc4)nn(C)c3s2)CC1,n,7.8,n,n,n,n,n
COC(=O)[C@]12C[C@H](CC(=O)NCc3ccc(OC)c(OC)c3)C(=O)N(CCc3ccc(OC)c(OC)c3)C1=C[C@H](C(C)(C)C)O[C@@H]2C,n,n,x,n,n,x,x
O=C(O)CCSc1ncnc2sc(-c3ccccc3)cc12,n,n,n,n,n,x,x
COC(=O)c1cc([N+](=O)[O-])c(C)c(C)n1,n,n,n,n,n,x,x

# Screening data as filed in PubChem BioAssay.
